# Inconclusive results are not listed. Where a call stands in place of a potency, no number is given. A number with no mark means an inactive call. Calls of active or inactive are those of the source. Calls come from the whole dose curve; as a rule, active = well fitted curve in the direction sought with a large enough effect; inconclusive = small, poorly fitted or top-dose-only effect, or another doubt; inactive = no such curve, though single readings can be large; an effect the other way counts as inactive or inconclusive. Numbered stars: 1 amine (or outer) side, 2 acyl side, 3 side chain; on linkers, the order of the positions; unused ones are H or OH. Square brackets hold non-standard residues; d marks the D form. Peptide text beside a SMILES is read from it. X10 = O=C(C(CC(O)CO)O[*:1])[*:2]; NMeV = CN[CH](C(=O)O)C(C)C; NMeA = CN[CH](C)C(=O)O; βAla = NCCC(=O)O
# Tests used:
# [1] = biological target: Aldehyde dehydrogenase, mitochondrial (Homo sapiens) (UniProt P05091); experiment: qHTS for Inhibitors of the Aldehyde Dehydrogenase Family (ALDH2) Primary screen (AID 2061308); note: nearly all actives have a fitted effect of over 55% in size
# [2] = biological target: Retinaldehyde dehydrogenase 3 (Homo sapiens) (UniProt P47895); experiment: qHTS for Inhibitors of the Aldehyde Dehydrogenase Family (ALDH1A3) Primary screen (AID 2061315)
# [3] = BET inhibitor-based combinations targeting novel dependencies in MECOM-rearranged (r) AML: SET-2 cell line (AID 2202231); details: SET-2 AML cells viability, CellTiter-Glo luminescence, 48 h; viability: stronger effect = lower value, series mostly up to about 46 µM; note: nearly all actives have a fitted effect of over 35% in size
# Method in brief: (§1)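 AML cell lines seeded at 500 cells/well, treated with 11-point dose curves for 48 h. Viability by CellTiter-Glo luminescence, normalised to DMSO and empty wells; activity expressed as AUC and per-cell-line Z-transformed AUC.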
# [4] = BET inhibitor-based combinations targeting novel dependencies in MECOM-rearranged (r) AML: HNT-34 cell line (AID 2202234); note: nearly all actives have a fitted effect of over 35% in size
# Method in brief: (§2)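 Cells at 500/well were exposed for 48 hr to MIPE v5.0 drugs as 11-point dose curves. Viability was read by CellTiter-Glo luminescence and normalized to DMSO and empty-well controls. Activity was expressed as AUC and per-cell-line Z-AUC.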
# [5] = BET inhibitor-based combinations targeting novel dependencies in MECOM-rearranged (r) AML: UCSD-AML1 cell line (AID 2202235); note: series mostly up to about 46 µM; nearly all actives have a fitted effect of over 40% in size
# Method in brief: as §2
# [6] = BET inhibitor-based combinations targeting novel dependencies in MECOM-rearranged (r) AML: AML-194 cell line (AID 2202237; note: nearly all actives have a fitted effect of over 40% in size)
# Method in brief: as §1
smiles,measurement,setting,value
CC1(C)CC[C@]2(C(=O)O)CC[C@]3(C)C(=CCC4[C@@]5(C)CC[C@H](O)C(C)(C)C5CC[C@]43C)C2C1 (some centres undefined),Potency,[1],inactive
same,Potency,[2],inactive
CC1=C(COC2OC(CO)C(O)C(O)C2O)C(C(CO)C(=O)O)CC1 (centres undefined),Potency,[1],inactive
same,Potency,[2],inactive
COC1/C=C/C(C)(O)C(SCC(N)C(=O)O)CC(=O)OC(C)C(C)CC/C=C/1C (centres undefined),Potency,[1],inactive
same,Potency,[2],inactive
Cc1cnn(-c2ccccc2)c1NC(=O)COCc1ccccc1,Potency,[1],inactive
same,Potency,[2],inactive
CNS(=O)(=O)c1ccccc1Nc1nc(Nc2ccc(N3CCN(C)CC3)cc2OC)ncc1Cl,Potency,[1],inactive
same,Potency,[2],inactive
CC1=CC(=O)[C@@]2(C(C)C)C[C@@H]12,Potency,[1],inactive
same,Potency,[2],inactive
C[C@]12C=C[C@@]3(CCC4[C@](C)(CO)CCC[C@@]4(C)C3CC1)C2 (some centres undefined),Potency,[1],inactive
same,Potency,[2],inactive
CN(C)CC1CCn2c(c(C3=C(c4cn(C)c5ccccc45)C(=O)NC3=O)c3ccccc32)C1 (centres undefined),Potency,[1],inactive
same,Potency,[2],inactive
O=C1NCc2nc3ccccc3c(=O)n2C1Cc1c[nH]c2ccccc12 (centres undefined),Potency,[1],inactive
same,Potency,[2],inactive
CC1CCC2(C(=O)O)CCC3(C)C(=CCC4C5(C)CCC(O)C(C)(C(=O)O)C5CCC43C)C2C1(C)O (centres undefined),Potency,[1],inactive
same,Potency,[2],inactive
COC1C(=O)CCC2(CO2)C1(O)C1(C)OC1CC=C(C)C (centres undefined),Potency,[1],inactive
same,Potency,[2],inactive
CCCC(=O)C1(c2ccccc2)CCN(C(=O)[C@@H](Cc2ccc(OC)cc2)NC(=O)[C@@H](N)Cc2cncn2C)CC1,Potency,[1],inactive
same,Potency,[2],inactive
Cc1cc2c(cc1N1C(=O)c3cccc4c(CCCO)ccc(c34)C1=O)n(C)c(=O)n2C,Potency,[1],inactive
same,Potency,[2],inactive
Cc1ccc(-c2ncc[nH]2)cc1NC(=O)c1ccc(OCc2ccccn2)cc1,Potency,[1],inactive
same,Potency,[2],inactive
CC(=O)O[C@@H]1[C@H](OC(C)=O)C[C@@]2(C)C(CC[C@@H](C)[C@]23Cc2c(O)cc4c(c2O3)CN([C@@H](CCC(=O)O)C(=O)O)C4=O)C1(C)C (some centres undefined),Potency,[1],inactive
same,Potency,[2],inactive
C=C1CC[C@H]2[C@@](C)(CCC(O)[C@@]2(C)CO)[C@@H]1/C=C/C(=C\C(=O)O)C(=O)O (some centres undefined),Potency,[1],inactive
same,Potency,[2],inactive
CC(CCO)CCC1C2(C)CCCC(C)(C)C2CC[C@@]1(C)O (some centres undefined),Potency,[1],inactive
same,Potency,[2],inactive
CC(=O)OC1C(C)C2C(OC3OC(CO)C(O)C(O)C3O)OC=C(C(=O)O)C2C1OC(=O)c1ccccc1 (centres undefined),Potency,[1],inactive
same,Potency,[2],inactive
CCC/C=C/C(=O)O[C@H]1CC(C)(C)CC2[C@]13[C@H](O)O[C@@]21CCC2[C@@]4(C)CC[C@H](O[C@@H]5O[C@H](C(=O)O)[C@@H](O)[C@H](O[C@@H]6O[C@H](CO)[C@H](O)[C@H](O)[C@H]6O[C@@H]6O[C@@H](C)[C@H](O)[C@@H](O)[C@H]6O[C@@H]6OC[C@](O)(CO)[C@H]6O)[C@H]5O[C@@H]5O[C@H](CO)[C@H](O)[C@H](O)[C@H]5O)C(C)(C)C4CC[C@@]2(C)[C@]1(C)C[C@H]3OC(C)=O (some centres undefined),"activity change, negative = inhibition",[1],3.01% [at 11.2 µM]
same,"activity change, negative = inhibition",[2],13.9% [at 11.2 µM]
C[C@@]1(O)[C@H](O)[C@@H](CO)O[C@H]1n1cnc2c(=O)[nH]c(N)nc21,Potency,[1],inactive
same,Potency,[2],inactive
CC1=CC(=O)CC(C)(CO[C@@H]2O[C@H](CO)[C@@H](O)[C@H](O)[C@H]2O)C1(O)/C=C/C(C)=C/C(=O)O (some centres undefined),Potency,[1],inactive
same,Potency,[2],inactive
COc1ccc(-n2c(SCC#N)nc3sc4c(c3c2=O)CCCC4)cc1,Potency,[1],inactive
same,Potency,[2],inactive
COc1cc(CN(CCN)C(=O)c2cccs2)ccc1OCc1ccccc1,Potency,[1],inactive
same,Potency,[2],inactive
COc1cc(F)c(C(C)C)cc1-c1ccc(C(F)(F)F)cc1CN1C(=O)OC(c2cc(C(F)(F)F)cc(C(F)(F)F)c2)C1C (centres undefined),Potency,[1],inactive
same,Potency,[2],inactive
CC(C)=CCC/C(C)=C/Cc1ccc(O)c(C2OC(=O)c3cc(C(=O)O)cc(O)c32)c1O (centres undefined),Potency,[1],inactive
same,Potency,[2],inactive
C=C1CC[C@@H]2[C@@](C)(CO[C@@H]3O[C@H](CO)[C@@H](O)[C@H](O)[C@H]3O)[C@H](O)CC[C@@]2(C)[C@@H]1CC/C(C)=C/CO[C@@H]1O[C@H](CO)[C@@H](O)[C@H](O)[C@H]1O,Potency,[1],inactive
same,Potency,[2],inactive
O=C(CCO[C@@H]1O[C@H](CO)[C@@H](O)[C@H](O)[C@H]1O)c1ccc(O)cc1,Potency,[1],inactive
same,Potency,[2],inactive
Cn1c(=O)c2nc(/C=C/c3cccc(Cl)c3)n(C)c2n(C)c1=O,Potency,[1],inactive
same,Potency,[2],inactive
C[C@@H]1CC[C@]2(C(=O)O)CC[C@]3(C)C(=CCC4[C@@]5(C)CC[C@H](O)C(C)(C)C5C(O)C[C@]43C)[C@@H]2[C@]1(C)O (some centres undefined),Potency,[1],inactive
same,Potency,[2],inactive
CCC(C)C1NC(=O)C2CCCN2C(=O)C(CC(O)CO)OC(=O)CCNC(=O)C(C)N(C)C(=O)C(C(C)C)N(C)C1=O (centres undefined) (cyclo([X10]PI[NMeV][NMeA][βAla]); configuration not given here),Potency,[1],inactive
same,Potency,[2],inactive
CC(O)C(=O)/C=C/C=C/C(=O)OC1C=C2COC(=O)C2(O)C2(C)CCCC(C)(C)C12 (centres undefined),Potency,[1],inactive
same,Potency,[2],inactive
C=C1C(=O)O[C@@H]2C[C@H](C)[C@@]3(O)C=C(C(C)=O)[C@]4(CC3C[C@H]12)C(=O)O[C@H]1C[C@@H](C)C(CCC(C)=O)=CC[C@H]14 (some centres undefined),Potency,[1],inactive
same,Potency,[2],inactive
C=CC(=O)N1CCCC(n2nc(-c3ccc(Oc4ccccc4)cc3)c3c(N)ncnc32)C1 (centres undefined),Potency,[1],inactive
same,Potency,[2],inactive
COc1cc(C2Oc3c(O)cc(CCCO)cc3C2CO)ccc1O[C@H]1O[C@H](C)[C@@H](O)[C@H](O)[C@@H]1O (some centres undefined),Potency,[1],inactive
same,Potency,[2],inactive
O=C(NC1CCC1)c1ccc(C#Cc2cccc(F)c2)nc1,Potency,[1],inactive
same,Potency,[2],inactive
O=C(NCC(=O)N1CCCC1)Nc1ccc2cnccc2c1,Potency,[1],inactive
same,Potency,[2],inactive
same,viability,[3],109%
same,Potency,[4],inactive
same,Potency,[5],inactive
same,Potency,[6],inactive
CCc1cc(CN2CC(C(=O)O)C2)sc1-c1noc(-c2ccc(Oc3ccccc3)cc2)n1,Potency,[1],inactive
same,Potency,[2],inactive
CC(C)C(N)C(=O)OCCOCn1cnc2c(=O)[nH]c(N)nc21 (centres undefined),Potency,[1],inactive
same,Potency,[2],inactive
CC(C)=CCCC1(C)Oc2cc3c(c4c2C2C(O4)C(C)(O)CCC21)CN(C(CCC(=O)O)C(=O)O)C3=O (centres undefined),Potency,[1],inactive
same,Potency,[2],inactive
C/C=C1/C[N+](C)([O-])C2Cc3c([nH]c4ccccc34)C(=O)CC1C2C(=O)OC (centres undefined),Potency,[1],inactive
same,Potency,[2],inactive

# Source: PubChem BioAssay (NCATS)
